An excerpt weighted towards active compounds, which were near 6.8% of everything screened.
C diff HTS: C. difficile growth inhibitors, primary screen, HTS | growth activity, negative = inhibition, % at 16 µg/mL (by protocol) | Clostridium difficile clinical isolate growth, OD600, 24 h; hits give low values | 0.25% of 86,000 active;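 active means mean growth activity at or below -80% and every replicate also at or below -80%; inconclusive means mean at or below -80% but some replicate above -80%; inactive means mean growth activity above -80%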
Pf Dd2 growth: P. falciparum Dd2 growth inhibitors, primary screen, SYBR Green fluorescence, single dose replicates; AID 1159554, 2015; 72 h; hits give low values; activity change, % at 10 µM; 2.3% of 94,000 active; in the data active means activity change below about -80%; inconclusive means no clear call, values can overlap the other calls
T cruzi growth-1: T. cruzi intracellular proliferation inhibitors, primary screen, cell-based, beta-gal Tulahuen parasites, NIH3T3 host, luminescence; inhibition, % at 8.34 µM; AID 624255, 2012; T. cruzi beta-gal in NIH3T3, GalScreen luminescence, 90 h; 5.9% of 77,000 active;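 active means mean inhibition above about 93%, with at least 55% of replicates each passing it, limit read from the data, passing the limit was not always enough; inconclusive means only one of those two conditions holds; inactive means neither condition holds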
T cruzi growth-2: T. cruzi intracellular proliferation inhibitors, confirmation, cell-based, NIH3T3 host, beta-gal parasite, luminescence, cherry-pick; 72% of 5,600 active; shares compounds with T cruzi growth-1; inhibition, % at 8.35 µM; T. cruzi beta-gal in NIH3T3, GalScreen luminescence, 90 h; AID 651739, 2012;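 active means mean replicate inhibition above about 95% and at least 55% of replicates individually reaching it, limit read from the data; inconclusive means only one of the two criteria is met; inactive means neither criterion is met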
T cruzi growth-3: inhibitors of intracellular T. cruzi replication, confirmation, NIH3T3 host cells, beta-gal parasites, cherry-pick, set 2; 21% of 5,600 active; AID 651740, 2012; T. cruzi beta-gal in NIH3T3, GalScreen luminescence, 90 h; inhibition, % at 2.09 µM; shares compounds with T cruzi growth-1;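 active means mean inhibition above about 95%, with at least 55% of replicates also reaching it, limit read from the data; inconclusive means meets just one of the two conditions; inactive means meets neither condition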
NIH3T3 tox: cytotoxicity in mouse NIH/3T3 fibroblasts, confirmation, cytotoxicity control for T. cruzi proliferation inhibitor project, cell-based, cherry-pick, single point; shares compounds with T cruzi growth-1; NIH/3T3 viability, CellTiter-Glo ATP luminescence, 90 h; cytotoxicity (signal decrease), % at 8.35 µM; 14% of 5,600 active; AID 651742, 2012;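 active means mean signal decrease across replicates above about 35% based on untreated-well scatter, with enough replicates individually passing, limit read from the data; inconclusive means no rule stated though some were filed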
NIH3T3 tox 2: NIH/3T3 fibroblast cytotoxicity, confirmation, cytotoxicity control, cell-based, cherry-pick, single point, set 2. inhibition, % at 24.9 µM. shares compounds with T cruzi growth-1. 56% of 5,600 active. NIH/3T3 viability, CellTiter-Glo ATP luminescence, 90 h;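 active means mean loss of cell viability signal at or above a set limit, and enough replicates individually reaching it; inconclusive means meets only the mean limit or only the replicate share; inactive means meets neither condition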
Each line names hits and unclear results; the compound was inactive in the other large screens (follow-up assays come after a bar, where shown).

C[C@@H]1CCCCO[C@@H](CN(C)C(=O)Nc2cccc3ccccc23)[C@H](C)CN([C@@H](C)CO)C(=O)c2cc(NS(C)(=O)=O)ccc2O1	T cruzi growth-1 116 | T cruzi growth-2 inactive | T cruzi growth-3 inactive | NIH3T3 tox inactive | NIH3T3 tox 2 inactive
CN1c2ccc(-c3cccc(F)c3)cc2[C@H]2[C@H](CCN2S(=O)(=O)c2cccc(F)c2)[C@H]1CO	none
O=C(CC1CC1)Nc1ccc2c(c1)[C@H]1C[C@@H](CC(=O)NC3CCCCC3)O[C@@H](CO)[C@H]1O2	none
C[C@@H]1CN([C@@H](C)CO)C(=O)c2cccc(NC(=O)c3ccncc3)c2O[C@@H]1CN(C)Cc1ccc2c(c1)OCO2	none
C[C@H](CO)N1C[C@H](C)[C@@H](CN(C)C(=O)Nc2ccc(F)cc2)Oc2cc(/C=C/c3ccccc3)ccc2S1(=O)=O	T cruzi growth-1 124 | T cruzi growth-2 109 | T cruzi growth-3 98 | NIH3T3 tox inactive | NIH3T3 tox 2 inconclusive
CN1[C@@H]2c3ccc(-c4cccc(F)c4)c(=O)n3C[C@H]1[C@H](CO)[C@H]2C(=O)Nc1nccs1	none (no result: Pf Dd2 growth)
C[C@@H]1CCCCO[C@H](CN(C)Cc2ccc(C(F)(F)F)cc2)[C@H](C)CN([C@@H](C)CO)C(=O)c2cc(NC(=O)NC3CCCCC3)ccc2O1	none
C[C@@H]1CN([C@@H](C)CO)C(=O)c2cc(NC(=O)Nc3ccc(F)cc3)ccc2O[C@@H](C)CCCCO[C@@H]1CN(C)Cc1ccncc1	none
Cc1noc(C)c1NC(=O)N(C)C[C@H]1Oc2ccc(NS(=O)(=O)c3cn(C)cn3)cc2CC(=O)N([C@H](C)CO)C[C@H]1C	none
COc1ccccc1-c1ccc2c(c1)[C@H]1[C@H](CCN1S(=O)(=O)c1cn(C)cn1)[C@H](CO)N2	none
CC(C)C#Cc1ccc([C@H]2[C@H]3CN(C(=O)Nc4ccccc4)CCCCN3[C@H]2CO)cc1	none
CCCN1[C@@H]2c3ccc(/C=C/c4ccccc4)c(=O)n3C[C@H]1[C@H](CO)[C@H]2C(=O)NCC1CC1	none
C[C@H](CO)N1C[C@H](C)[C@@H](CN(C)Cc2ccc(Oc3ccccc3)cc2)Oc2c(NC(=O)Nc3ccc(F)cc3)cccc2C1=O	T cruzi growth-1 126 (no result: C diff HTS) | T cruzi growth-2 inactive | T cruzi growth-3 inactive | NIH3T3 tox inactive | NIH3T3 tox 2 inactive
COc1ccc(NC(=O)Nc2ccc3c(c2)[C@@H]2C[C@@H](CC(=O)NCCc4ccccc4)O[C@H](CO)[C@@H]2O3)cc1	T cruzi growth-1 133 | T cruzi growth-2 105 | T cruzi growth-3 inactive | NIH3T3 tox inactive | NIH3T3 tox 2 inactive
C[C@H]1CN([C@@H](C)CO)S(=O)(=O)c2ccc(C3=CCCC3)cc2O[C@H]1CN(C)C(=O)CC1CC1	none
O=C(Nc1ccc2c(c1)OCO2)N[C@@H]1CC[C@@H](CCNC(=O)C2CCOCC2)O[C@@H]1CO	none (no result: Pf Dd2 growth, T cruzi growth-1)
C[C@H]1CN([C@@H](C)CO)S(=O)(=O)c2ccc(C3=CCCC3)cc2O[C@H]1CN(C)Cc1cccnc1	none
C[C@H](NC(=O)C[C@@H]1CC[C@@H](NC(=O)C2CCOCC2)[C@@H](CO)O1)c1ccccc1	none
CCC(=O)N1C[C@H]2[C@@H](c3ccccc31)[C@H](CO)N2C(=O)CC	T cruzi growth-1 104 | T cruzi growth-2 inactive | T cruzi growth-3 inactive | NIH3T3 tox inactive | NIH3T3 tox 2 inactive
CCS(=O)(=O)N1CC(=O)N2[C@@H](CO)[C@H](c3ccc(C#CCC4CCCC4)cc3)[C@@H]2C1	none (no result: T cruzi growth-1)
CC(=O)N1[C@@H]2c3ccc(-c4ccccc4)c(=O)n3C[C@H]1[C@H](CO)[C@H]2C(=O)NCCCN1CCOCC1	none (no result: T cruzi growth-1)
COc1ccc(-c2cnc3c(c2)C(=O)N([C@H](C)CO)C[C@H](C)[C@@H](CN(C)C(=O)CN(C)C)O3)cc1	T cruzi growth-1 105 | T cruzi growth-2 inactive | T cruzi growth-3 inactive | NIH3T3 tox inactive | NIH3T3 tox 2 inactive
Cc1ccc(S(=O)(=O)Nc2ccc3c(c2)C(=O)N([C@H](C)CO)C[C@H](C)[C@H](CN(C)C(=O)NC2CCCCC2)OCCCC[C@H](C)O3)cc1	T cruzi growth-1 118 | T cruzi growth-2 105 | T cruzi growth-3 inactive | NIH3T3 tox inactive | NIH3T3 tox 2 inactive
Cc1noc(C)c1S(=O)(=O)N(C)C[C@H]1OCCCC[C@@H](C)Oc2ccc(NC(=O)Nc3ccc(C(F)(F)F)cc3)cc2C(=O)N([C@H](C)CO)C[C@@H]1C	T cruzi growth-1 110 | T cruzi growth-2 108 | T cruzi growth-3 102 | NIH3T3 tox inactive | NIH3T3 tox 2 32
CC(C)CC#Cc1ccc2c(c1)O[C@H](CN(C)Cc1ccccn1)[C@@H](C)CN([C@@H](C)CO)S2(=O)=O	T cruzi growth-1 132 | T cruzi growth-2 97 | T cruzi growth-3 114 | NIH3T3 tox inactive | NIH3T3 tox 2 105
C[C@@H]1CCCCO[C@H](CN(C)C(=O)CCCN(C)C)[C@@H](C)CN([C@H](C)CO)C(=O)c2cc(NS(=O)(=O)c3cccs3)ccc2O1	none
OC[C@@H]1[C@@H](c2ccc(/C=C/c3ccccc3)cc2)[C@H]2CN(Cc3cccnc3)CCCCN12	none
CN(C)C(=O)c1cccc(-c2ccc([C@H]3[C@@H](C#N)N(C(=O)C4CCC4)[C@H]3CO)cc2)c1	T cruzi growth-1 102 | T cruzi growth-2 inactive | T cruzi growth-3 inactive | NIH3T3 tox inactive | NIH3T3 tox 2 inactive
COc1cccc(-c2ccc3c(c2)O[C@@H](CN(C)C(=O)C2CCOCC2)[C@@H](C)CN([C@@H](C)CO)S3(=O)=O)c1	none (no result: T cruzi growth-1)
COc1ccccc1NC(=O)N1C[C@@H](O)COC[C@H]2O[C@@H](CC(=O)N3CCC(Cc4ccccc4)CC3)CC[C@@H]21	none

Source: PubChem BioAssay (Broad Institute)
